Bioassay records as filed in PubChem BioAssay.
MmCpn inh – blocks the Methanococcus maripaludis chaperonin Mm-Cpn. purified Mm-Cpn ATPase, ADP Transcreener TR-FRET. Potency, µM (highest dose often 76.9 µM), inactives show top-dose activity, negative = inhibition, usual class: inhibitors. hit rate 0.031% among 330,000; active = well fitted inhibition curve with a large enough effect; inconclusive = small, poorly fitted or top-dose-only effect; note: potency is the fitted concentration of half-maximal effect; % is set by controls: 0 for no effect and ±100 for the full control effect; nearly all actives have a fitted effect of over 80% in size
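Compound-treated chaperonin, 25 nM final, turns over 10 uM ATP at 37°C for 30 min following a 10 min preincubation; ADP generated competes with ADP-d2 for Eu-cryptate antibody, lowering FRET.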
Giardia killer – Giardia lamblia killing; Giardia lamblia trophozoite viability; activity change, % at 7.66 µM, hits read low; hit rate 0.15% among 340,000; AID 540267; in the data active = activity change below about -80%; inconclusive = between about -30% and that limit;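 note: parasites exposed to compound for two days anaerobically before the ATP read; % is set by controls: 0 for no effect and ±100 for the full control effect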
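Giardia lamblia trophozoites (100 cells/well) were incubated with compounds for 48 h at 37 deg C under anaerobic conditions. Viability was read as ATP content by one-step luminescence after 15-30 min at room temperature.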
Rango release inh – prevents RanGTP from dissociating the Rango-importin beta complex. AID 540253. Potency, µM (titrated, usually from 46.1 µM), for the others: top-dose activity change, negative = inhibition. hit rate 0.071% among 340,000. O95149+P62826. Biochemical FRET Rango-importin beta, RanGTP-induced dissociation; note: potency is the fitted concentration of half-maximal effect; % of control where 0% means no effect; nearly all actives have a fitted effect of over 45% in size
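Two FRET readings bracket the reaction: one 5 min after compound meets Rango–importin beta, another 45 min after RanGTP-RCC1 (0.6 uM Ran, 0.2 uM RCC1, 2 mM GTP) is added. Only the second defines inhibition.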
Rango complex inh – inhibitors of Rango-importin beta complex formation; Q14974; Rango CFP/YFP FRET sensor + importin beta, 45 min; Potency, µM (series often up to 92.2 µM), without a hit: at the top dose inhibition of complex formation; hit rate 0.031% among 340,000; AID 540263;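 note: potency is the fitted concentration of half-maximal effect; 0% = DMSO wells and 100% = buffer wells lacking importin beta; nearly all actives have a fitted effect of over 15% in size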
Target sequence (Q14974 whole entry, looked up): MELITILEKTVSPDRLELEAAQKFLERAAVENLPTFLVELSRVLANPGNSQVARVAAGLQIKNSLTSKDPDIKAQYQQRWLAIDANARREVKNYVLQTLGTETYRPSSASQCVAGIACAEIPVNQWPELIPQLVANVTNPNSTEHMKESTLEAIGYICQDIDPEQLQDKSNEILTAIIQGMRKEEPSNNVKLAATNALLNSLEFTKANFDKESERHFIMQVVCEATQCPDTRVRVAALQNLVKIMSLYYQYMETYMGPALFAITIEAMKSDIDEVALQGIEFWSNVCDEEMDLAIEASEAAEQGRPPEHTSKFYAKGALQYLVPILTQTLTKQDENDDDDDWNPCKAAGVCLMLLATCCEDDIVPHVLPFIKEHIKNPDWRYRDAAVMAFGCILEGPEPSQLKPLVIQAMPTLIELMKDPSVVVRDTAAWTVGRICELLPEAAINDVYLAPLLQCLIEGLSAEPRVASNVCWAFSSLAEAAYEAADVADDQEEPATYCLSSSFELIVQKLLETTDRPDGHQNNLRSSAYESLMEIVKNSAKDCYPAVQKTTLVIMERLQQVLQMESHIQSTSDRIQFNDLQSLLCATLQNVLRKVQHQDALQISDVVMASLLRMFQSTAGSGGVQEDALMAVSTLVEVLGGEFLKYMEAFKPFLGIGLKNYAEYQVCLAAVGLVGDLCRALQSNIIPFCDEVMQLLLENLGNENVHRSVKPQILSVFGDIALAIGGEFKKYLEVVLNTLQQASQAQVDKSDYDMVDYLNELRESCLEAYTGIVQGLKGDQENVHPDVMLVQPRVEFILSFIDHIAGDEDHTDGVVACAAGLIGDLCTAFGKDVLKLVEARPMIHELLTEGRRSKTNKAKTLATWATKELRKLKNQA
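FRET biosensor (snurportin 1 IBB flanked by EYFP and cerulean), 50 nM, with compound 5 min, then 0.125 microM importin beta in PBS, 1 mM DTT, 0.02% Tween-20, 0.1% BSA. CFP/YFP ratio read after 45 min at room temperature; pre-read flags interference.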
CCT modulator – modulators of cytosolic chaperonin (CCT/TRiC) activity; purified chaperonin ATPase assay, HTRF ADP detection, 30 min; activity change, % (test concentration not listed), hits read low; hit rate 0.3% among 360,000; in the data active = activity change below about -30%; note: % is set by controls: 0 for no effect and ±100 for the full control effect
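ATPase activity: ADP formed was measured by HTRF Transcreener (665/615 nm ratio) after 30 min at 37 deg C with 10 uM ATP. Compounds screened at one 76 uM concentration against 40 or 20 nM TRiC in Tris pH 7.4/KCl/MgCl2/DTT buffer.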
Active calls of the source: *; [ ] = remark or other dose. Shown are actives, neighbours in structure and some others; about 0.53% of the full set was active somewhere. Unless noted, calls come from the whole dose curve.

How did COc1c(F)c(F)c(C(=O)O)c(Nc2ccccc2)c1F do in these assays?
MmCpn inh: 0%; Giardia killer: 2; Rango release inh: -10%; Rango complex inh: 3%; CCT modulator: -78*

How did O=S(=O)(NC1CCC(CNS(=O)(=O)c2c(F)cccc2F)CC1)c1ccc2c(c1)OCCO2 (configuration not stated) do in these assays?
MmCpn inh: 1%

How did CN1Cc2c(N3CCOCC3)nc(SCc3ccccc3)c(C#N)c2CC1(C)C do in these assays?
MmCpn inh: -4%; Giardia killer: 10; Rango release inh: 8.2µM*; Rango complex inh: inconclusive; CCT modulator: -3

How did CCOC(=O)Cn1c(=O)n(CC(=O)OCC)c2ccccc21 do in these assays?
MmCpn inh: 3%; Giardia killer: 5; Rango release inh: 0%; Rango complex inh: -1%; CCT modulator: -4

Results for CCOC(=O)C(Cc1nc(OCc2ccccc2)cc(OCc2ccccc2)n1)=NO ?
Giardia killer: -22; Rango release inh: -7%; Rango complex inh: 1%; CCT modulator: -5

Results for O=C(CC12CC3CC(CC(C3)C1)C2)N/N=C/c1ccc([N+](=O)[O-])o1 ?
MmCpn inh: 0%; Giardia killer: -94*; Rango release inh: 29%; Rango complex inh: -1%; CCT modulator: 3

What do the screens show for `Cc1[nH]c2ccccc2c1-c1csc(N)n1`?
MmCpn inh: 1%; Giardia killer: 0; Rango release inh: -6%; Rango complex inh: inconclusive; CCT modulator: 2

Results for Cc1nc(SCC(=O)Nc2nccs2)c(C#N)c(C)c1C ?
MmCpn inh: -9%; Giardia killer: inconclusive; Rango release inh: 26µM*; Rango complex inh: inconclusive; CCT modulator: 2

What do the screens show for `CCOc1ccc(-c2nn3c(-c4cc(-c5ccccc5)n[nH]4)nnc3s2)cc1`?
Giardia killer: 63

Results for Cc1ccc(C(=O)Nc2cccc3ccccc23)o1 ?
Giardia killer: -2; Rango release inh: 20%; Rango complex inh: 0%; CCT modulator: 0

What do the screens show for `O=S(=O)(c1cccc(NC(=S)Nc2ccc(Br)cc2Cl)c1)N1CCOCC1`?
MmCpn inh: 1%; Giardia killer: -5; Rango release inh: 0%; Rango complex inh: -1%; CCT modulator: -63*

What do the screens show for `CCN(C[C@H]1N[C@@](C)(C(=O)OC)[C@H]2C(=O)N(Cc3ccccc3)C(=O)[C@@H]12)C(=O)c1ccc(F)cc1`?
MmCpn inh: -1%; Giardia killer: -19; Rango release inh: 1%; Rango complex inh: 2%; CCT modulator: -34*

What do the screens show for `CC(c1ccco1)N(C(=O)c1cccc(S(=O)(=O)N(C)C)c1)c1ccccn1` (configuration not stated)?
MmCpn inh: 2%; Giardia killer: -11; Rango release inh: -4%; Rango complex inh: 2%; CCT modulator: -51*

How did c1cncc(CNc2ncnc3ccc(-c4ccco4)cc23)c1 do in these assays?
MmCpn inh: -22%

How did Cc1nnc(SCC(=O)Nc2ccc(OC(F)F)c(Cl)c2)n(N)c1=O do in these assays?
MmCpn inh: 2%; Giardia killer: -27; Rango release inh: 1%; Rango complex inh: 1%; CCT modulator: -40*

How did O=C1SCCN1N=Cc1ccc([N+](=O)[O-])o1 do in these assays?
Giardia killer: -85*; Rango release inh: 1%; Rango complex inh: -3%; CCT modulator: -2

How did O=S(=O)(c1cnc2ccccc2c1)N1CCN(c2nc(-c3cccs3)nc3ccccc23)CC1 do in these assays?
Giardia killer: 19

What do the screens show for `COc1ccccc1NC(=O)Nc1nc(C(N)Cc2ccccc2)cs1` (configuration not stated)?
CCT modulator: -30*

Results for Cc1ccc(-c2[nH]ncc2CNCc2ccc(CN(C)C)cc2)cc1 ?
Giardia killer: 12

How did COc1cccc(/C=C(\C#N)c2nc3ccc(C)cc3[nH]2)c1OCC(=O)O do in these assays?
MmCpn inh: 1%; Giardia killer: -3; Rango release inh: 16µM*; Rango complex inh: inconclusive; CCT modulator: -3

Results for O=C(COC(=O)CNC(=O)C1CCCCC1)NC1CCCC1 ?
Giardia killer: 9

How did O=C(Cc1ccc(Br)cc1)Nc1cccc(S(=O)(=O)N2CCOCC2)c1 do in these assays?
MmCpn inh: 1%; Giardia killer: -28; Rango release inh: -13%; Rango complex inh: 0%; CCT modulator: 2

How did CC(C(=O)O)N1C(=O)/C(=C/c2cccn2C)SC1=S (configuration not stated) do in these assays?
MmCpn inh: -2%; Giardia killer: -22; Rango release inh: 2.6µM*; Rango complex inh: inconclusive; CCT modulator: -1

How did N#Cc1c2n(c3c(=O)n(Cc4ccccc4Cl)cnc13)CCCCC2 do in these assays?
MmCpn inh: -3%; Giardia killer: -7; Rango release inh: -17%; Rango complex inh: 0%; CCT modulator: -32*

How did CCOc1ccccc1C1NC(c2ccc3c(c2)OCO3)=CC(c2ccccc2O)N1 (configuration not stated) do in these assays?
Giardia killer: 8

What do the screens show for `Cn1nc([N+](=O)[O-])nc1N1CCOCC1`?
MmCpn inh: -3%; Giardia killer: inconclusive; Rango release inh: -3%; Rango complex inh: 0%; CCT modulator: -44*

What do the screens show for `C=C1CCN(C(Cc2ccccc2)C(=O)NCc2ccc(Cl)c(Cl)c2)S(=O)(=O)c2ccccc21` (configuration not stated)?
Giardia killer: 11

How did Nc1nc(SCC(=O)Nc2cc(-c3ccccc3)nn2-c2ccccc2)n[nH]1 do in these assays?
MmCpn inh: 0%; Giardia killer: -5; Rango release inh: 15%; Rango complex inh: -2%; CCT modulator: -97*

How did COc1cc(F)cc(-c2ccc3c(c2)c(-c2cccs2)c(-c2cc(OC)cc(OC)c2)n3C)c1 do in these assays?
MmCpn inh: 22µM*; Giardia killer: -27; Rango release inh: -11%; Rango complex inh: 0%; CCT modulator: 1

Results for COc1ccccc1N1CCN(C(=O)c2ccc(Cn3c(=S)[nH]c4cc5c(cc4c3=O)OCO5)cc2)CC1 ?
MmCpn inh: -4%; Giardia killer: -7; Rango release inh: -2%; Rango complex inh: 0%; CCT modulator: -31*

Results for COc1ccccc1NC(=O)CSC1=NC(=O)C(NC(C)=O)C(=O)N1 (configuration not stated) ?
MmCpn inh: -1%; Giardia killer: -6; Rango release inh: -3%; Rango complex inh: 0%; CCT modulator: -7

Results for Cc1ccc(-c2cc(NC(=O)CSc3n[nH]c(N)n3)n(-c3ccccc3)n2)cc1 ?
MmCpn inh: 1%; Giardia killer: -11; Rango release inh: 20%; Rango complex inh: -2%; CCT modulator: -3
